Hit rate of the full screen: of about 360,000 compounds, about 3,800 (1.1%) were called active. For the sample, actives were picked, then their nearest neighbours and some compounds at random. Unmarked numbers belong to inactive results.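 How the source made its calls: active means compounds causing at least 50% loss of cell viability in the single-dose screen, relative to plate controls; inactive means the rest.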
Assay: viability loss with TRAIL in NB7+C8 cells, primary screen, TRAIL sensitizer project, cell-based, ATPlite luminescence (AID 624354)
Conditions: at 10 µM, stronger effect = higher value

| SMILES | inhibition (viability loss, TRAIL sensitization) |
| --- | --- |
| Cn1c(NC(=O)c2ccccc2)nc2ccccc21 | 49.5% (active) |
| COc1cccc(-c2ccc(SCC(=O)N3CCN(c4ccccc4)CC3)nn2)c1 | 6.26% |
| COc1ccc2nc(-c3ccccn3)ccc2c1 | 80.3% (active) |
| Nc1c(-c2cccc(Cl)c2)cnn1-c1cccc([N+](=O)[O-])c1 | -1.5% |
| COc1ccc(S(=O)(=O)N2CN(CCc3ccc(OC)c(OC)c3)c3nc4ccccc4nc32)cc1 | 5.09% |
| O=C(Nc1ccccc1)c1ccc2c(c1)OCCCO2 | 78% (active) |
| COc1ccc(NC(=O)c2ccc(OC)cc2)cc1 | 50.5% (active) |
| Cn1c(CC(=O)NNC(=O)c2ccccc2F)nc2ccccc21 | 11.4% |
| Cc1cc(C)cc(OCc2nnc(SCC(=O)OC3CCCCC3)o2)c1 | -14.3% |
| C=CCOc1ccc(/C=C2\SC(=S)N(CCC(=O)O)C2=O)cc1 | 56.9% (active) |
| Cc1cc(C)cc(NC(=O)NCc2ccccn2)c1 | 7.88% |
| CCCCc1nc(NCc2ccccc2)c(C#N)c2c1CCCC2 | 4.11% |
| COc1ccc(C(O)c2nc(-c3ccc4c(c3)OCO4)cs2)cc1 (stereo unspecified) | -6.82% |
| CCOC(=O)C1CCCN(C(=O)c2ccc(N(C)C)cc2)CC1 (stereo unspecified) | -15.3% |
| O=C(Nc1ccn(Cc2ccccc2F)n1)c1ccc(COc2ccc(Cl)cc2Cl)o1 | 11.2% |
| CN(C)c1nc(N)nc(CSc2nnnn2-c2cccc3ccccc23)n1 | 40.6% |
| Cc1ccc(CNC(=O)Cn2cnc3c(NCc4ccccc4)ncnc32)o1 | 20.3% |
| Cc1ccnc(NC(=O)c2ccoc2C)c1 | 11.1% |
| CC(=O)N1Cc2cc(C(=O)NCc3cccc(F)c3)nc(-c3cccc(C4=CCCCC4)c3)c2[C@H]1CCO | 4.95% |
| O=C(c1ccc(F)cc1)N1CCC(n2nnc3ccccc32)CC1 | -1.41% |
| Cc1cc(NC(=O)CCC(=O)N(Cc2ccccc2)C(C(=O)NC2CCCC2)c2ccc(C)o2)no1 (stereo unspecified) | -0.804% |
| O=C(Nc1nnc(Cc2ccc(Cl)cc2)s1)c1ccncc1 | -4.66% |
| COc1ccc(CCNC(=O)CSc2nc(-c3ccc(OC)c(OC)c3)ccc2C#N)cc1 | 28% |

| SMILES | inhibition (viability loss, TRAIL sensitization) |
| --- | --- |
| COC(C)(C)[C@]12CC(O)(C(C)C)ON1[C@H]1CCCCC1N2O (stereo partly specified) | -21.2% |
| Cc1ccccc1S(=O)(=O)NC(=O)C1(C)CCN1C(=O)C1(c2ccc(Cl)cc2)CC1 (stereo unspecified) | -8.57% |
| COc1ccc(C(C(=O)NC2CCCCC2)N(C(=O)c2snc(C(N)=O)c2N)c2ccccc2OC)cc1 (stereo unspecified) | 1.04% |
| CNc1nc(SC)nc(N(C#N)CC(=O)OC)n1 | -0.928% |
| COc1cccc(/C=C/C(=O)Nc2ccc3c(c2)OCCO3)c1 | 64.9% (active) |
| O=C(CC1SC(=Nc2ccccc2F)N(CCN2CCOCC2)C1=O)Nc1ccc(F)cc1F (stereo unspecified) | 72.8% (active) |
| O=C1/C(=C\c2ccc([N+](=O)[O-])cc2)CS(=O)(=O)C/C1=C/c1ccc([N+](=O)[O-])cc1 | 91.8% (active) |
| FC(F)(F)Oc1ccc(-c2cn3cccnc3n2)cc1 | 34.5% |
| O=C(CCc1ccccc1)NCCc1cccs1 | -4.77% |
| O=C(COC(=O)c1ccco1)Nc1ccc(Cl)cn1 | -1.44% |
| Cc1ccc(C(=O)COC(=O)CCN2C(=O)C3C4CCC(C4)C3C2=O)cc1C (stereo unspecified) | -8.78% |
| CC(OC(=O)CNC(=O)c1ccco1)C(=O)Nc1ccc(Cl)cn1 (stereo unspecified) | 8.79% |
| CCCCCc1c(-c2cccc(Br)c2)ncn1CCc1ccccc1OC | 23.2% |
| CCn1c(NC(=O)c2nn(C)cc2Br)nc2ccccc21 | 16.9% |
| CN1CCN(c2ccc(NC(=O)c3ccc4c(c3)OCCO4)cc2Cl)CC1 | 42.3% |
| CCOc1ccc(-c2cc(C(=O)N/N=C/c3ccc(O)cc3)c3ccccc3n2)cc1 | 72.3% (active) |
| CC(=O)Nc1c(-c2ccc(C)cc2)nc2ccc(Cl)cn12 | -3.92% |
| Cc1ccccc1OCC(=O)Nc1nc(C)c(C(=O)N(C)C)s1 | 3.67% |
| Cn1c(=NC(=O)c2ccco2)sc2cccc(F)c21 | 47.7% |
| CC1CCN(C(=O)C2CCN(S(=O)(=O)N3CCC4(CC3)OCCO4)CC2)CC1 | -3.06% |
| CC(=O)OCC(C)n1c(=O)c2ccccc2n1C(C)=O (stereo unspecified) | -3.49% |
| COc1ccc(CC(N)c2csc(NC(=O)Nc3ccc(C(C)C)cc3)n2)cc1 (stereo unspecified) | 92.1% (active) |
| COc1ccc(CNC(=O)COC(=O)c2sccc2C)cc1OC | -16.5% |

From PubChem BioAssay AID624354 (Sanford-Burnham Center for Chemical Genomics, 2012)
